# Results from PubChem BioAssay (NCATS).
# The source made the active and inactive calls. Calls come from the whole dose curve; as a rule, active = well fitted curve in the direction sought with a large enough effect; inconclusive = small, poorly fitted or top-dose-only effect, or another doubt; inactive = no such curve, though single readings can be large or run the other way.
# Molecular target: alpha-glucosidase (Oryza sativa, rice) (UniProt Q653V4)
# Assay: Counterscreen for Glucocerebrosidase Inhibitors: qHTS Assay for Rice alpha-Glucosidase at pH 5.0 (AID 997)
# Conditions: rice alpha-glucosidase enzyme activity; series mostly up to 76.9 µM
# Summary of the method: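 Rice alpha-glucosidase (4 nM final) with 400 uM 4-methylumbelliferyl-alpha-D-glucopyranoside in citrate buffer pH 5.0, 20 min at room temperature, stopped at pH 10; fluorescence 365/440 nm, compounds 0.7 nM–77 uM, AC50 from Hill fits.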
row,Compound,outcome
1,O=C(O)c1cc([N+](=O)[O-])ccc1NCCCc1ccccc1,inactive
2,CCCn1c(=O)c2[nH]c(-c3ccc(OCC(=O)NCCN)cc3)nc2n(CCC)c1=O,inactive
3,Cc1cc(NC(=O)Nc2ccc3c(ccn3C)c2)sn1,inactive
4,CCCCN1CCC(n2c(=O)[nH]c3ccccc32)CC1,inactive
5,N[C@@H](CC(=O)O)C(=O)O,inactive
6,CN(C)c1nc2c(Br)c(Br)c(Br)c(Br)c2[nH]1,inactive
7,COc1cccc(C(=O)NCCN2CCN(c3ccc(Cl)cc3)CC2)c1,inactive
8,Cc1ccc(O)c(N=Nc2ccccc2)n1,inactive
9,CCCCCCCC/C=C\CCCCCCCC(=O)NCCO,inactive
10,Oc1cc2c(cc1O)CN(C(=S)NCCc1ccc(Cl)cc1)CCC2,inactive
11,C[N+]1(C)CCC(OC(=O)C(c2ccccc2)c2ccccc2)CC1,inactive
12,O=C(O)[C@@H]1C[C@@H](C(=O)O)N1,inactive
13,CNCC[C@H](Oc1ccc(C(F)(F)F)cc1)c1ccccc1,inactive
14,COC1=C(OC)C(=O)c2ccccc2C1=O,inactive
15,NC(=O)C(=O)O,inactive
16,CC1(C)CCC=[N+]1[O-],inactive
17,Cn1c(=O)c2[nH]c(-c3ccccc3)nc2n(C)c1=O,inactive
18,N#C/C(=C\c1ccc(O)c(O)c1)C(=O)NCCCc1ccccc1,inactive
19,CN1CCc2ccccc2Cc2[nH]c3ccccc3c2CC1,inactive
20,COc1ccccc1N1CCN(CCCCNS(=O)(=O)c2cccc3c(N(C)C)cccc23)CC1,inactive
21,NCCCS(=O)(=O)O,inactive
22,O=Nc1ccc2oc(=O)ccc2c1,inactive
